The list is not random: actives were taken first. Their share in the collection is about 22%.
Pf growth 48h: inhibits P. falciparum growth in the first generation, 48 h; P. falciparum luciferase growth in erythrocytes, 48 h; Potency, µM (series often up to 28.7 µM), without a hit: at the top dose activity change, negative = inhibition, usual class: inhibitors; 5.9% of 310,000 active; further: potency means the concentration at half of the fitted maximal effect; on the % scale 0 is the no-effect control and ±100 the full control effect
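Parasite viability was followed by luminescence of a genomically integrated firefly luciferase. Cultures held 0.1% parasitemia at 2% hematocrit (final), incubated under 5% CO2 at 37 C.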
Shiga toxin inh: inhibitors of Shiga toxin in Vero cells | Vero cells, Shiga toxin protein synthesis inhibition reporter | inhibition, % at 38.7 µM | 9.2% of 290,000 active; in the data active means inhibition mostly above about 28%, no sharp cut-off; inactive means mostly below about 43%; further: 0% is about no effect
CHX counter: counter-screen hit for Shiga toxin inhibitors, cycloheximide | cell reporter, cycloheximide protein synthesis inhibition counterscreen | max response, % | 12% of 300,000 active | AID 2314; in the data active means max response mostly above about 13%, no sharp cut-off; inactive means mostly below about 14%; further: read at 38.3 µM for the half of the compounds with a filed dose; 0% is about no effect
LmPK inhibitor: inhibitors of Leishmania mexicana pyruvate kinase; Potency, µM (titrated, usually from 57.5 µM), for inactives: at the highest dose activity change, negative = inhibition, actives largely listed as inhibitors; Q27686; 0.37% of 290,000 active; purified LmPK, Kinase-Glo ATP luminescence, 1 h; further: potency means the concentration at half of the fitted maximal effect; on the % scale 0 is the no-effect control and ±100 the full control effect
Target sequence (Q27686 whole entry, looked up): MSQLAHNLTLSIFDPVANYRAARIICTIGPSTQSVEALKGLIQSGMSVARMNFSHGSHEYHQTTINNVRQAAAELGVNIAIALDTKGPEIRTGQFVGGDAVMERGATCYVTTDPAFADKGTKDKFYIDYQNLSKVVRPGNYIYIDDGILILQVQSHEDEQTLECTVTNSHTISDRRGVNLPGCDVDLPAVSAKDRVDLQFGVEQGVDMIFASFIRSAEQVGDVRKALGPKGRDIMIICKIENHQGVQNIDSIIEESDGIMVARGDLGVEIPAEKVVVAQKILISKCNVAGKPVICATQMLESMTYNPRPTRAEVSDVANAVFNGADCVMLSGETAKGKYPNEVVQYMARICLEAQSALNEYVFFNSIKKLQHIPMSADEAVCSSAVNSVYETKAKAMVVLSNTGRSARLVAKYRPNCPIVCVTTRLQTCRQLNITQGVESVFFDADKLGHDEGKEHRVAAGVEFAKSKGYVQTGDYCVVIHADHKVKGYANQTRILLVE
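ATP generated from ADP (0.1 mM) and PEP (0.5 mM) by 0.1 nM LmPK over 1 h at room temperature (pH 7.2 imidazole buffer) was detected by coupled luciferase luminescence. Values were normalized to uninhibited and no-enzyme wells.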
Pf growth 96h: P. falciparum growth inhibition at 96 hours. P. falciparum luciferase reporter growth, 96 h. Potency, µM (titrated, usually from 28.7 µM), without a hit: at the top dose activity change, negative = inhibition, usual class: inhibitors. 6.9% of 320,000 active; further: potency means the concentration at half of the fitted maximal effect; on the % scale 0 is the no-effect control and ±100 the full control effect
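Compounds incubated with erythrocytes infected by luciferase-expressing P. falciparum (2% hematocrit, 0.05% parasitemia final) for 96 hours, 37 C in 5% CO2. Growth inhibition scored as decreased luciferase luminescence.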
* hit, by the source's call; u = inconclusive; x = no result shown; + = active, no number; [ ] = another dose, or the depositor's remark. Unless noted, the call rests on the fitted dose curve; in most records, active means well fitted inhibition curve with a large enough effect; inconclusive means small, poorly fitted or top-dose-only effect, or another doubt; inactive means no such curve, though single readings can be large or run the other way.

SMILES | Pf growth 48h | Shiga toxin inh | CHX counter | LmPK inhibitor | Pf growth 96h
Cc1ccc(-n2nc(C)c3c2OC(N)=C(C#N)C3c2ccoc2)cc1 (configuration not stated) | x | 52 | 25* | 15% | x
COc1ccccc1NC(=O)N(Cc1ccccc1)c1ccccn1 | 12µM* | 32* | 10 | 9% | u
CSc1sc(C(=O)OC(C)C)c2c1C(=O)CC(C)(C)C2 | 7.4µM* | -8 | 2 | 7% | u
Cc1nc2cc(NC(=O)c3ccc(S(=O)(=O)N(C)c4ccccc4)cc3)ccc2o1 | u | 126* | 30* | -5% | u
CN(CC(=O)Nc1ccc(F)c(F)c1F)C(=O)c1ccc(=O)[nH]c1 | 194% | 50* | 38* | -24% | 191%
Cc1sc2nc(CN3CCC(C)CC3)nc(Cl)c2c1C | 9% | 13 | -3 | 3% | 16%
CCc1sc(C(=O)Nc2cc(Cl)ccc2N2CCCCC2)cc1C | x | -15 | 2 | -1% | 15µM*
O=C(CCC(=O)Nc1ccc(F)cc1)N/N=C/c1ccc(Br)cc1 | -7% | -7 | -2 | 8% | 3.7µM*
CCC(C)C(=O)Nc1nnc(SCC(=O)NC(C)(C)C)s1 (configuration not stated) | 8% | 4 | -1 | -7% | u
Cc1cc(C)nc(N/N=C/c2ccco2)n1 | 31% | -36 | -2 | -12% | x
Nc1ncc(Br)cc1S(=O)(=O)Nc1cc(C(F)(F)F)cc(C(F)(F)F)c1 | 17% | 12 | -4 | -8% | 12%
COc1ccc(C(=O)N2C[C@H]3C[C@@H](C2)c2cccc(=O)n2C3)cc1OC | 1% | -4 | -2 | -4% | 0%
N#Cc1cc(C#N)c(N2CCN(c3cccc(Cl)n3)CC2)nc1N | 3.7µM* | 89* | 67* | 0% | 1.7µM*
CC(=O)c1sc(NC(=O)CCS(=O)(=O)c2ccccc2)nc1C | 2% | 58* | 57* | -6% | -1%
CN(C)CCCN=c1cc(-c2ccccc2)oc2ccc(Cl)cc12 | u | 27 | 14* | 9% | u
COc1ccc(C(=O)CCC(=O)O)c2ccccc12 | 0% | x | x | x | -13%
Cc1cccc(OCCn2c(-c3ccco3)nc3ccccc32)c1 | u | 23 | 26* | -1% | u
Cc1ccccc1OCc1nc(C#N)c(N2CCCC2)o1 | u | 37 | 4 | 6% | -5%
CCCOc1ccc(/C=N/Nc2cccc([N+](=O)[O-])c2)c(O)c1 | u | 81* | 82* | -4% | u
CCOC(=O)C1=C(C)NC(=O)NC1c1ccc(Br)o1 (configuration not stated) | 10% | 9 | 3 | -1% | -13%
CCCCOc1ccccc1C1NC(=O)CCC1[N+](=O)[O-] (configuration not stated) | -7% | -7 | -1 | 2% | -21%
COc1ccc(CCNC(=O)CSc2nnc(-c3ccc(F)cc3)c3ccccc23)cc1OC | 9.3µM* | -4 | -2 | 3% | 5.2µM*
CCOc1ccc2nc(NC(=O)Cc3cccs3)sc2c1 | 98% | 84* | 40* | -9% | x
CC(=O)N1CC(C)Oc2ccc(S(=O)(=O)NC(CC(=O)O)c3ccccc3C)cc21 (configuration not stated) | 19% | -9 | 4 | 2% | 144%
CCOc1ccc(OCCC(=O)OCC(=O)NCc2ccccc2)cc1 | 3% | -16 | -2 | 0% | 1%
SMILES | Pf growth 48h | Shiga toxin inh | CHX counter | LmPK inhibitor | Pf growth 96h
O=C(CSc1nnc(-c2ccccc2)o1)NC1CCCC1 | -9% | x | x | x | 2%
COc1cc(N)c(Cl)cc1C(=O)OCC(=O)N1CCCCCC1 | 2% | x | x | x | -8%
CCc1nnc(NC(=O)CSc2nc3ccccc3s2)s1 | 11% | -8 | 3 | 6% | x
CCOc1ccc(NC(=O)CSc2nnc(C3CC3)n2N)cc1 | 13% | -9 | -2 | 1% | 1%
COc1ccc(C(=O)NNC(=O)C2CC=CCC2)cc1 (configuration not stated) | 59% | 43* | 25* | -2% | 2.3µM*
Cn1c(NCc2c(O)ccc3ccccc23)nc2ccccc21 | x | 33 | 7 | 7% | 62%
COc1cccc(NC(=S)Nc2cccnc2)c1 | 37% | 22 | 8 | 1% | -10%
COc1cc(C(=O)OCC(=O)NCCC2=CCCCC2)ccc1OCC(C)C | u | x | x | x | -20%
CCc1nnc(NC(=O)c2cccc(S(=O)(=O)N3CCN(c4ccccc4)CC3)c2)s1 | x | 15 | 0 | 11% | 10µM*
Fc1cccc(Nc2nc(-c3ccncc3)nc3ccccc23)c1 | 9.3µM* | -14 | 0 | 5% | 4.1µM*
CCCNc1nc(-c2ccccc2)c(C(=O)OCC)cc1C#N | 12µM* | -8 | 4 | -3% | 0%
OC(CN1CCC(Cc2ccc(F)cc2)CC1)c1ccc(Cl)cc1 (configuration not stated) | 1.5µM* | x | x | x | 2.1µM*
S=c1[nH]nc(C2CCCCC2)n1/N=C/c1ccccc1Br | 34% | 30 | 1 | -25% | 39%
CCN1CCN(c2ccc(NC(=O)c3ccc(Br)o3)cc2)CC1 | 58% | 111* | 43* | 0% | 44%
COc1ccc(NC(=O)C=C(C)C)cc1Cl | 121% | 102* | 29* | 16µM* | u
CC1(C)CC(NC(=O)COc2ccccc2Cl)CC(C)(C)N1 | 75% | 95* | 28* | -4% | 1%
Fc1cccc(Cl)c1Cn1nnc(-c2ccc(N3CCOCC3)cc2)n1 | -10% | -4 | 1 | 4% | 23%
COc1ccc(C(=O)N2CCc3[nH]nc(-c4ccccc4)c3C2)cc1 | -30% | -4 | 23 | 4% | -22%
NC(=O)NCCCC(=O)OCC(=O)c1ccc2ccccc2c1 | 12% | 23 | 21* | 5% | 24%
O=C(CSc1ccc(Cl)cc1Cl)N1CCC(c2nc3ccccc3s2)CC1 | -10% | -17 | -2 | 1% | -3%
CSc1ccc2nnc(-c3cccc(F)c3)n2n1 | -3% | -9 | -2 | -2% | u
COc1ccc(NC(=O)Nc2ccc(F)cc2F)c(C)c1 | x | 20 | 35* | -4% | u
O=C(CNC(=O)c1sc2ccccc2c1Cl)NC1CC1 | 117% | 31 | 13* | -15% | 98%
COc1ccc2cc(C(=O)CS(=O)(=O)c3ccccc3)c(=O)oc2c1 | -3% | 25 | 21 | -14% | 12µM*
O=C(CNC(=O)c1ccccc1)OC1CCCCC1 | 289% | 56* | 35* | -9% | 17%
O=C1CC(c2ccccc2)CC(O)=C1C=NCc1ccc(Cl)c(Cl)c1 (configuration not stated) | 5% | 15 | -7 | 3% | u
COc1ccccc1C(=O)NCCCNC(=O)c1cccnc1 | 35% | -7 | -3 | 0% | 11%
O=C(O)c1cccnc1Br | 15% | -12 | -7 | 3%[11.5 µM] | 46%
COC(=O)CCCCCCCCC(=O)Nc1nc2ccccc2s1 | 23% | 14 | -1 | 5% | 28%

Screening data deposited in PubChem by National Center for Advancing Translational Sciences (NCATS).
